# Compounds with a hit are over-represented: about 11% of the library has one in this group of screens.
# hNpr1 antagonist: Natriuretic polypeptide receptor (hNpr1) antagonism - Primary qHTS; Atrial natriuretic peptide receptor 1 (Homo sapiens), P16066; HEK293 hNpr1 GloSensor cGMP, ANP-stimulated luminescence; Potency, µM (titrated, usually from 46.3 µM), without a hit: at the top dose activity change, negative = inhibition, usual class: inhibitors; 76,000 tested, 1.6% active; AID 1347048, 2019; calls by dose curve; also: nearly all actives have a fitted effect of over 60% in size
# Target sequence (P16066 whole entry, looked up): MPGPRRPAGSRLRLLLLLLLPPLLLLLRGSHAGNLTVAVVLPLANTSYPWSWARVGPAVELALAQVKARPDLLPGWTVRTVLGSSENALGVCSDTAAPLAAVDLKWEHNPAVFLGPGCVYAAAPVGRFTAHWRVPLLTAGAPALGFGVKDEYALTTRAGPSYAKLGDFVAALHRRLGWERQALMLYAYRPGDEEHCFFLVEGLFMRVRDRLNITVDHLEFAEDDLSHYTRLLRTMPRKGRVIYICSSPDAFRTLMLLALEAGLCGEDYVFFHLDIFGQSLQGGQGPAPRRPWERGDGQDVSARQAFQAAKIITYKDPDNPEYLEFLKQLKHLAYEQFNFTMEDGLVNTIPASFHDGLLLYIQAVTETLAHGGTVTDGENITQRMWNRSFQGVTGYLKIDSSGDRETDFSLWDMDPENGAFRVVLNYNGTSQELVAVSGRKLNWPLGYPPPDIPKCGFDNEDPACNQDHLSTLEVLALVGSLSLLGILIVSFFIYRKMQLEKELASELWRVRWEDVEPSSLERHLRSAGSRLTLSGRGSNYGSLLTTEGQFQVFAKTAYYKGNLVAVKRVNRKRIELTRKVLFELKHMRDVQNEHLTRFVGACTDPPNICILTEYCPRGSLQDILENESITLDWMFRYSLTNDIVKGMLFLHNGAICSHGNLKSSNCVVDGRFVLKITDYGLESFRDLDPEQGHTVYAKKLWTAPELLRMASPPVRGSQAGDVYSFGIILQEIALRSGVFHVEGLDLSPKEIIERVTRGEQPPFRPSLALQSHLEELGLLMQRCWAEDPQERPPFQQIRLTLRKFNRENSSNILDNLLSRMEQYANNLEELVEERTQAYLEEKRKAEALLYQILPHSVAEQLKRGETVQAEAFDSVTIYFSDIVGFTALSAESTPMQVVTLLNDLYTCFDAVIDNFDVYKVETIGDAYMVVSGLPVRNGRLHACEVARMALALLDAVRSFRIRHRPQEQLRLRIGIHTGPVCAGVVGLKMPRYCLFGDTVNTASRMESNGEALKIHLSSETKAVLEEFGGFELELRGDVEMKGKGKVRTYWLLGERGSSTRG
#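 HEK293 cells stably expressing human Npr1 and cGMP GloSensor pGS-40F, loaded 2 h with 2% GloSensor reagent, given compound 30 min at room temperature. Luminescence read before and 20 min after 0.1 nM hNppA.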
# HEK293 tox: Cytotoxic Profiling in HEK 293 Cell Line of Diverse Libraries Using Quantitative High-Throughput Screening; HEK 293 viability, ATP luminescence (CellTiter-Glo), 48-72 h; Potency, µM (top dose mostly 115 µM), inactives show at the highest dose activity change, negative = cytotoxicity, most hits filed as inhibitors; 94,000 tested, 6.6% active; also: nearly all actives have a fitted effect of over 60% in size
#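 HEK 293 cells seeded at 250 cells/well were exposed to compound for 48 or 72 hr at 37 degree Celsius. Viability taken as ATP content by CellTiter-Glo luminescence.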
# 3T3 cytotox: Cytotoxic Profiling in NIH 3T3 Cell Line of Diverse Libraries Using Quantitative High-Throughput Screening | Potency, µM (top dose mostly 96.7 µM), without a hit: top-dose activity change, negative = cytotoxicity, hits mostly inhibitors | NIH 3T3 viability, CellTiter-Glo ATP luminescence, 48-72 h | 94,000 tested, 4.3% active | AID 1345082, 2018; also: nearly all actives have a fitted effect of over 55% in size
#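 Cytotoxicity is measured as loss of cellular ATP: NIH 3T3 cells (400/well) are exposed to compound for 48 or 72 hr at 37 °C, then CellTiter-Glo luminescence is imaged after 10 min at room temperature.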
# Luciferase inh: Firefly luciferase inhibition profiling of diverse chemical library using quantitative high-throughput screening. Luciferin 4-monooxygenase (Photinus pyralis), P08659. purified P. pyralis luciferase, luminescence, biochemical. Potency, µM (series often up to 115 µM), usual class: inhibitors. 76,000 tested, 2.5% active. AID 1347043, 2019; also: nearly all actives have a fitted effect of over 65% in size
#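 Luminescence read by CCD imaging after purified firefly luciferase (10nM final) was added to substrate buffer holding 10uM D-luciferin and 10uM ATP, pH 7.5, pre-dosed with compound.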
# * marks the source's active call; other numbers are inactive results; i = inactive; u = inconclusive; x = no result given; [ ] = remark or other dose. Unless noted, calls follow the shape of the dose curve; as a rule, active = well fitted curve in the direction sought with a large enough effect; inconclusive = small, poorly fitted or top-dose-only effect, or another doubt; inactive = no such curve, though single readings can be large; an effect the other way counts as inactive or inconclusive. % is scaled to controls: 0 for no effect and ±100 for the full control effect; potency is read from the fitted curve at half-maximal effect.
SMILES,hNpr1 antagonist,HEK293 tox,3T3 cytotox,Luciferase inh
Cc1ccc(Nc2ccnc(N3CCCC(C(=O)N4CCN(c5ncccn5)CC4)C3)n2)cc1 (stereo not drawn),x,20µM*,u,x
CCCNC(=O)CCC1CCCN(S(=O)(=O)c2ccc(C)cc2)C1 (stereo not drawn),x,u,-30.7%,x
C#CCNC(=O)[C@@H]1Cc2cn(Cc3ccncc3)c3cccc(c23)[C@H](CC(C)C)N1,-10.4%[70.6 µM],44.7µM*,89.1µM*,i
Cc1cc(=O)n(CC(=O)N2CCCC(C)(Cc3ccc4c(c3)OCO4)C2)nc1C (stereo not drawn),2.4%,u,-29.6%,i
Cc1cc(=O)n(CC(=O)Nc2ccc(Br)cc2)c(N2CCC(C)CC2)n1,u,39.8µM*,u,i
COC(=O)C1=C(C)N=C2SC=C(CC(=O)NCc3ccc(F)cc3)N2C1c1cccc(OC)c1 (stereo not drawn),-8.2%,39.8µM*,u,i
COCCN1Cc2[nH]nc(-c3ccc(OC)c(F)c3)c2CC1=O,3.1%[70.6 µM],2.0%[172 µM],79.4µM*,i
O=C1CCN(C(=O)c2ccoc2)CCCCCCN1,-0.6%,2.6%,-2.5%,i
CC1(C(=O)NCC2CC2)CCCc2cnc(NCc3ccccc3)nc21 (stereo not drawn),-24.2%[70.6 µM],u,u,i
Cc1ccc(C(=O)N2CCC(N3C(=O)c4c(c(C)nn4-c4ccccc4)C3C3CC3)C2)cc1 (stereo not drawn),x,25.1µM*,17.8µM*,x
COc1ccccc1-c1cc(C(=O)Nc2ccc(C)cc2)nn2cnnc12,x,35.5µM*,-18.1%,x
CCN1c2cc(C(=O)Nc3ccccc3C(=O)OC)ccc2C(=O)N2CCCCCC21 (stereo not drawn),-2.2%,u,20µM*,i
COc1ccc2c(c1)CCc1c-2n[nH]c1C(=O)N1CCc2c(nc3cc(-c4ccccc4)[nH]n3c2=O)C1,-14.2%,-7.6%,-14.3%,u
CC1Oc2ccc(NC(=O)Cc3ccc(F)cc3)cc2CN(CC2CC2)C1=O (stereo not drawn),4.9%,39.8µM*,u,i
O=C(COc1ccccc1)N[C@H]1CO[C@H]2[C@@H]1OC[C@@H]2Nc1nccc(-c2ccco2)n1,-0.9%[70.6 µM],u,89.1µM*,i
O=C(N1CCCC(n2cc(-c3nc(-c4ccccc4)no3)nn2)C1)C1(c2ccccc2)CC1 (stereo not drawn),14.1µM*,44.7µM*,u,u
O=C1Nc2ccccc2C12CCN(Cc1ccccc1)C2 (stereo not drawn),x,-26.2%[172 µM],-12.0%[138 µM],x
CC(C)NC(=O)N[C@H]1CCN2C(=O)c3cc(-c4ccc(Cl)cc4)ccc3NC(=O)[C@H]12,1.2%[70.6 µM],-13.9%[172 µM],-25.4%[174 µM],i
CC(C)C(=O)NC1CCCN(c2ccc3nnc(-c4ccccc4)n3n2)C1 (stereo not drawn),x,-22.8%,-31.5%,x
Cc1nn(-c2ccccc2)c2c1C(C(C)C)N(C1CCCN(C(=O)C(C)(C)C)C1)C2=O (stereo not drawn),x,u,-5.3%,x
O=C(Nc1cccnc1)c1ccc2c(c1)OCCN(c1cccc(OC(F)(F)F)c1)C2,u,28.2µM*,u,i
CCN1c2cc(C(=O)Nc3cccc(C(=O)OC)c3)ccc2C(=O)N2CCCCCC21 (stereo not drawn),-26.2%,u,17.8µM*,i
O=C1COc2ccc(-c3ccsc3)nc2CN1Cc1ccc(C(F)(F)F)cc1,-21.2%[70.6 µM],u,u,i
Cc1ccccc1[C@H]1C[C@@H](O)[C@@H](O)[C@@H]1NC(=O)c1nc2ccccc2s1,-10.6%[70.6 µM],u,u,i
CC(C)(C)C(=O)Nc1nc2c(s1)C[C@@H]1[C@](C)(CO)[C@H](O)CC[C@@]1(C)[C@@H]2CC(=O)NC1CCCC1,-0.5%,-21.4%,-26.1%,i
SMILES,hNpr1 antagonist,HEK293 tox,3T3 cytotox,Luciferase inh
COc1ccc(CCCNC(=O)c2ccc(N3CCC(N(C)C)C3)nc2)cc1 (stereo not drawn),-7.8%,u,0.7%,i
COc1ccc2c(c1)O[C@H]1[C@H](CO)CN([S+](=O)([O-])c3cccs3)[C@@H]21,x,50.1µM*,u,x
Cc1nn(Cc2ccccc2)c(C)c1[C@@H]1C=C[C@@H](NC(=O)CCC(=O)O)C1,-8.6%[70.6 µM],-10.0%[172 µM],-36.2%[174 µM],i
COc1ccc(C(=O)Nc2ccc3c(c2)CN(Cc2ccc(OC)cc2OC)C(=O)CO3)cc1,-2.4%,u,u,u
Cc1nn(-c2ccccc2)c2c1C(C(C)C)N(C1CCCN(C(=O)c3ccccc3F)C1)C2=O (stereo not drawn),x,35.5µM*,u,x
O=C(NC1CCCN(c2cc(-c3ccc(F)cc3)[nH]n2)C1)c1ccncc1 (stereo not drawn),-10.7%,u,-6.2%,39.8µM*
Cc1cc(C(=O)N2C[C@@H](C)[C@@](C)(O)C2)cc(S(N)(=O)=O)c1C,-3.1%,i,i,i
CC1(C)[C@H](Cc2cc(COc3ccccc3)on2)C[C@@H]1NC1CCC1,2.8%[70.6 µM],35.5µM*,31.6µM*,i
CC1=C[C@@H](CNCCN(C)C)[C@H](C(C)C)C[C@H]1Cc1nnc(C(C)(C)C)o1,0.9%[70.6 µM],u,70.8µM*,i
COc1cccc(CNC[C@H]2O[C@H](Cc3cc(CN4CCOCC4)on3)CC[C@@H]2O)c1,0.1%[70.6 µM],-22.2%[172 µM],0.2%[174 µM],i
O=C(c1ccc2c(c1)OCO2)N1CCCC(n2cc(-c3nc(C4CC4)no3)nn2)C1 (stereo not drawn),-4.1%,u,u,i
COc1ccc(-c2cn3cc(C(=O)N4CCCC4)nc3c(=O)n2CC2CC2)c(F)c1,-25.5%,31.6µM*,31.6µM*,i
COc1ccc(-n2cc(-c3ccnc(N(C)Cc4cnccn4)n3)cn2)cc1,0.7%,u,u,u
C[S+](=O)([O-])N1Cc2ccccc2CC2(CCCCN2Cc2ccncc2)C1 (stereo not drawn),x,-27.9%,-10.9%,x
O=c1ncn(Cc2ccccc2)c2ccc(-c3ccsc3)nc12,-1.1%[70.6 µM],i,u,i
O=C(C1CCCN1C(=O)c1ccc(Cl)nc1)N1CCC(c2ccccc2)CC1 (stereo not drawn),x,-5.2%,-24.5%,x
CN(C)c1ncc2c(n1)C(C)(C(=O)Nc1ccccc1F)CCC2 (stereo not drawn),-11.9%[70.6 µM],100µM*,u,i
COc1ccccc1Nc1ccnc(N2CCCC(C(=O)NCc3cccs3)C2)n1 (stereo not drawn),x,u,31.6µM*,x
Cc1cccc(C)c1-c1nc(C(=O)NCCc2ccc(Cl)cc2)n2ccccc12,-4.6%,50.1µM*,-27.3%,i
CC1(C)C(=O)N(Cc2ccccc2)[C@H]2CN(CC3CCOC3)C[C@H]2[S+]1(=O)[O-] (stereo partly drawn),4.5%[70.6 µM],i,89.1µM*,i
Cc1ccc(Nc2ccnc(N3CCC(NC(=O)Nc4ccc(Cl)cc4)CC3)n2)cc1,x,25.1µM*,22.4µM*,x
Cc1ccccc1C(=O)N1CCC(c2n[nH]c(=O)n2Cc2ccc(F)cc2)CC1,-3.0%,9.6%,1.4%,i

# Screening results: PubChem BioAssay, National Center for Advancing Translational Sciences (NCATS)
